In PubChem BioAssay (Tox21):
Records with an inconclusive call do not appear. A number with no mark means an inactive call. Activity calls are given as the source filed them. Calls follow the shape of the dose curve; as a rule, active = well fitted cell-killing curve with a large enough effect in the repeat runs; inconclusive = weak or mixed curves; inactive = flat fitted curve, though single readings scatter.

Test: qHTS RealTime-Glo MT Cell Viability Assay in HepG2 cells - 32 hour (AID 1224877); also: nearly all actives have a fitted effect of over 55% in size
Settings: RealTime-Glo luminescence; series mostly up to 76.8 µM; activity change, negative = cytotoxic: at the top concentration
From the text: U.S. Tox21 Program National Center for Advancing Translational Sciences [NCATS] NIH Chemical Genomics Center [NCGC] U.S. Environmental Protection Agency [EPA] National Institutes of Environmental Health Sciences [NIEHS] National Toxicology Program [NTP] U.S. Food and Drug Administration [FDA] Tox21 Assay Overview: Measure of cell viability is critical in the cell-base assay. Analysis of cell viability is necessary for the characterization of cell responses to cytotoxic drugs and environmental stress. A RealTime-Glo MT Cell Viability Assay to monitor cell viability in real time of continues cell culture during 40 hours of compound treatment was used to screen Tox21 10K library compounds in HepG2 cells. The RealTime-Glo MT Cell Viability Assay is a nonlytic, homogeneous, bioluminescent method to measure cell viability in real time using a simple, plate-based method. The assay involves adding NanoLuc luciferase and a cell-permeant prosubstrate to cells in culture. Viable cells reduce the proprietary prosubstrate to generate a substrate for NanoLuc luciferase. This substrate diffuses from cells into the surrounding culture medium, where it is rapidly used by the NanoLuc Enzyme to produce a luminescent signal. The signal correlates with the number of viable cells, making the assay well suited for cytotoxicity studies.
Tox21 Assay Protocol Summary: The mixture of HepG2 cell suspension and reagents were dispensed at 600cells/6 ul/well in 1536-well tissue culture treated black solid bottom plates using a Multidrop dispenser. After the assay plates were incubated at a 37 C/5% CO2 incubator for 5 hours, 23 nL of compounds dissolved in DMSO, positive and negative controls was transferred to the assay plate by a pintool work station. The plates were incubated at 37 C for 40 hours. The luminescence intensity were measured at 0h, 8h, 16h, 24h, 32h and 40h time points using ViewLux plate reader during compound treatment.
% is scaled to controls: 0 for no effect and ±100 for the full control effect.

Structure (SMILES)	outcome	activity change, negative = cytotoxic
CCCCCCCCOc1ccc(C(=O)c2ccccc2)c(O)c1	inactive	–
NCCNc1cccc2ccccc12	–	-0.378% [at 35.3 µM]
OC[C@@H](O)[C@@H](O)[C@H](O)[C@H](O)CO	inactive	–
CCCCOC(=O)CCCCCCCCC(=O)OCCCC	inactive	–
C[C@]12CC[C@@H]3c4ccc(O)cc4C[C@@H](CCCCCCCCCS(=O)CCCC(F)(F)C(F)(F)F)[C@H]3[C@@H]1CC[C@@H]2O (stereo not given in full)	inactive	–
C=C(C)C(N)=O	inactive	–
CC(C)CC(C)CC(O)CC(C)C (stereo not given)	inactive	–
N[C@@H](Cc1c[nH]c2ccccc12)C(=O)O	inactive	–
c1ccc2[nH]c(-c3cscn3)nc2c1	inactive	–
CN(C)C=O	inactive	–
O=C(OCc1ccccc1)c1ccccc1	inactive	–
C=C(C)OC(C)=O	inactive	–
Cc1cccc(C)c1O	inactive	–
CO[C@H]1C=CO[C@@]2(C)Oc3c(C)c(O)c4c(O)c(c(/C=N/N5CCN(C)CC5)c(O)c4c3C2=O)NC(=O)/C(C)=C\C=C[C@H](C)[C@H](O)[C@@H](C)[C@@H](O)[C@@H](C)[C@H](OC(C)=O)[C@@H]1C	inactive	–
COCC(C)N (stereo not given)	inactive	–
COC(=O)c1ccc(C=O)cc1	inactive	–
CCCCCCCCCCCCCCCCCC(=O)OCC(O)CO (stereo not given)	inactive	–
Cn1cnc2c1c(=O)[nH]c(=O)n2C	inactive	–
COc1ccc(O)cc1	inactive	–
NC(=O)c1ccc([N+](=O)[O-])cc1Cl	inactive	–

Structure (SMILES)	outcome	activity change, negative = cytotoxic
CC(C)(C)CC(C)(C)c1ccc(O)c(-n2nc3ccccc3n2)c1	inactive	–
CN/C(=C\[N+](=O)[O-])NCCSCc1ccc(CN(C)C)o1	inactive	–
O=c1c(-c2ccc(O)cc2)coc2cc(O)cc(O)c12	inactive	–
COc1ccc(C(=O)c2ccccc2)c(O)c1	inactive	–
CC(C)Cc1ccc(C(C)C(=O)O)cc1 (stereo not given)	inactive	–
Nc1cccc(N)c1	inactive	–
Cc1c(N(C)CS(=O)(=O)O)c(=O)n(-c2ccccc2)n1C	inactive	–
CN(C)Cc1cc(CN(C)C)c(O)c(CN(C)C)c1	inactive	–
CCCCOCCOCCSC#N	inactive	–
CCOCCO	inactive	–
CC(=O)Oc1ccccc1C(=O)O	inactive	–
NC(=O)N1c2ccccc2C=Cc2ccccc21	inactive	–
CCCCCCCCCCCCCC(=O)OC(C)C	inactive	–
CC(O)COc1ccccc1 (stereo not given)	inactive	–
C/C=C/c1ccc(O)c(OC)c1	inactive	–
O=[N+]([O-])c1ccc(O)cc1	inactive	–
CCn1cc(C(=O)O)c(=O)c2ccc(C)nc21	inactive	–
COc1ccccc1NC(=O)CC(C)=O	inactive	–
O=C1OC(c2ccc(O)cc2)(c2ccc(O)cc2)c2ccccc21	inactive	–
CC(=O)c1ccc(S(=O)(=O)NC(=O)NC2CCCCC2)cc1	inactive	–
